Among the data in paper PMC11006913 are binding signal values, retold here.

Common to all, as to test: PBM; 200 nM protein, PBS
Conditions in all cases: dsDNA, one strand shown

Experiment [1] addresses HOXD13 (Homo sapiens, UniProt P35453 263-343, T313R).
The target of experiment [2] is HOXD13 (Homo sapiens, UniProt P35453 263-343).
Experiment [3] deals with HOXD13 (Homo sapiens, UniProt P35453 263-343, T313A).
Sequence of HOXD13 (Homo sapiens, UniProt P35453 263-343, T313A) (P35453 263-343 T313A): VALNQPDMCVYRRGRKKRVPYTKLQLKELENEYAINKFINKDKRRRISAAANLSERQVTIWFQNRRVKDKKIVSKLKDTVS

Sequence of HOXD13 (Homo sapiens, UniProt P35453 263-343, T313R) (P35453 263-343 T313R): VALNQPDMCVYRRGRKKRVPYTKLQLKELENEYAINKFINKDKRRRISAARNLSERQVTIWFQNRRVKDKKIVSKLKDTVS
Sequence of HOXD13 (Homo sapiens, UniProt P35453 263-343) (P35453 263-343): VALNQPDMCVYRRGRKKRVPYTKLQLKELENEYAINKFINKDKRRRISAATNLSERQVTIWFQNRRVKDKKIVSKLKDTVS

Turning to GTTTTATA, the binding signal with HOXD13 [1] was 10.8 upbm affinity estimate (log intensity, higher = more binding, comparable within an allelic series); in the experiment with HOXD13 [2], 11.8 upbm affinity estimate (log intensity, higher = more binding, comparable within an allelic series); in the experiment with HOXD13 [3], 11.6 upbm affinity estimate (log intensity, higher = more binding, comparable within an allelic series).

On to CATCGGGG, for which the binding signal with HOXD13 [1] is 9.56 upbm affinity estimate (log intensity, higher = more binding, comparable within an allelic series); in the experiment with HOXD13 [2], 9.66 upbm affinity estimate (log intensity, higher = more binding, comparable within an allelic series); with HOXD13 [3], 9.72 upbm affinity estimate (log intensity, higher = more binding, comparable within an allelic series).

As for GCCACGGA, the binding signal with HOXD13 [1] was 9.56 upbm affinity estimate (log intensity, higher = more binding, comparable within an allelic series); in the experiment with HOXD13 [2], 9.61 upbm affinity estimate (log intensity, higher = more binding, comparable within an allelic series); with HOXD13 [3] it was 9.69 upbm affinity estimate (log intensity, higher = more binding, comparable within an allelic series).

Turning to CCTATTAA, the binding signal with HOXD13 [1] was 11 upbm affinity estimate (log intensity, higher = more binding, comparable within an allelic series); with HOXD13 [2], 12.1 upbm affinity estimate (log intensity, higher = more binding, comparable within an allelic series); in the experiment with HOXD13 [3], 11.9 upbm affinity estimate (log intensity, higher = more binding, comparable within an allelic series).

Regarding AGGAGGGG, the binding signal is 9.43 upbm affinity estimate (log intensity, higher = more binding, comparable within an allelic series) with HOXD13 [1]; 9.61 upbm affinity estimate (log intensity, higher = more binding, comparable within an allelic series) with HOXD13 [2]; 9.63 upbm affinity estimate (log intensity, higher = more binding, comparable within an allelic series) with HOXD13 [3].

On to CATGTATA, for which the binding signal was 10.3 upbm affinity estimate (log intensity, higher = more binding, comparable within an allelic series) with HOXD13 [1]; 10.8 upbm affinity estimate (log intensity, higher = more binding, comparable within an allelic series) with HOXD13 [2]; 11 upbm affinity estimate (log intensity, higher = more binding, comparable within an allelic series) with HOXD13 [3].

In the case of GGGCCGGA, the binding signal with HOXD13 [1] was 9.43 upbm affinity estimate (log intensity, higher = more binding, comparable within an allelic series); with HOXD13 [2], 9.41 upbm affinity estimate (log intensity, higher = more binding, comparable within an allelic series); in the experiment with HOXD13 [3] it was 9.47 upbm affinity estimate (log intensity, higher = more binding, comparable within an allelic series).

As for CACCGGTG, the binding signal was 9.69 upbm affinity estimate (log intensity, higher = more binding, comparable within an allelic series) with HOXD13 [1]; 9.58 upbm affinity estimate (log intensity, higher = more binding, comparable within an allelic series) with HOXD13 [2]; 9.72 upbm affinity estimate (log intensity, higher = more binding, comparable within an allelic series) with HOXD13 [3].

With TCTCGTAA, the binding signal in the experiment with HOXD13 [1] is 10.5 upbm affinity estimate (log intensity, higher = more binding, comparable within an allelic series); with HOXD13 [2], 11.8 upbm affinity estimate (log intensity, higher = more binding, comparable within an allelic series); with HOXD13 [3], 11.6 upbm affinity estimate (log intensity, higher = more binding, comparable within an allelic series).

On to CCGCCCTC, for which the binding signal was 9.56 upbm affinity estimate (log intensity, higher = more binding, comparable within an allelic series) with HOXD13 [1]; 9.65 upbm affinity estimate (log intensity, higher = more binding, comparable within an allelic series) in the experiment with HOXD13 [2]; 9.66 upbm affinity estimate (log intensity, higher = more binding, comparable within an allelic series) in the experiment with HOXD13 [3].

CACCGCCA: the binding signal with HOXD13 [1] is 9.56 upbm affinity estimate (log intensity, higher = more binding, comparable within an allelic series); in the experiment with HOXD13 [2], 9.65 upbm affinity estimate (log intensity, higher = more binding, comparable within an allelic series); with HOXD13 [3] it was 9.8 upbm affinity estimate (log intensity, higher = more binding, comparable within an allelic series).

Regarding AGTTTATA, the binding signal in the experiment with HOXD13 [1] was 10.7 upbm affinity estimate (log intensity, higher = more binding, comparable within an allelic series); in the experiment with HOXD13 [2] it was 11.9 upbm affinity estimate (log intensity, higher = more binding, comparable within an allelic series); with HOXD13 [3] it was 11.6 upbm affinity estimate (log intensity, higher = more binding, comparable within an allelic series).

Consider CGCCGCCC, for which the binding signal with HOXD13 [1] was 9.48 upbm affinity estimate (log intensity, higher = more binding, comparable within an allelic series); with HOXD13 [2], 9.53 upbm affinity estimate (log intensity, higher = more binding, comparable within an allelic series); with HOXD13 [3], 9.6 upbm affinity estimate (log intensity, higher = more binding, comparable within an allelic series).

Turning to CCCGCCCC, the binding signal with HOXD13 [1] is 9.6 upbm affinity estimate (log intensity, higher = more binding, comparable within an allelic series); with HOXD13 [2], 9.54 upbm affinity estimate (log intensity, higher = more binding, comparable within an allelic series); with HOXD13 [3] it was 9.7 upbm affinity estimate (log intensity, higher = more binding, comparable within an allelic series).

Regarding CGCACAGC, the binding signal with HOXD13 [1] is 9.44 upbm affinity estimate (log intensity, higher = more binding, comparable within an allelic series); with HOXD13 [2], 9.48 upbm affinity estimate (log intensity, higher = more binding, comparable within an allelic series); in the experiment with HOXD13 [3] it was 9.53 upbm affinity estimate (log intensity, higher = more binding, comparable within an allelic series).

Regarding TTGTAAAA, the binding signal with HOXD13 [1] was 10.7 upbm affinity estimate (log intensity, higher = more binding, comparable within an allelic series); in the experiment with HOXD13 [2] it was 11.8 upbm affinity estimate (log intensity, higher = more binding, comparable within an allelic series); with HOXD13 [3], 11.6 upbm affinity estimate (log intensity, higher = more binding, comparable within an allelic series).

In the case of ATATAAAC, the binding signal with HOXD13 [1] is 10.8 upbm affinity estimate (log intensity, higher = more binding, comparable within an allelic series); with HOXD13 [2] it was 11.8 upbm affinity estimate (log intensity, higher = more binding, comparable within an allelic series); in the experiment with HOXD13 [3], 11.5 upbm affinity estimate (log intensity, higher = more binding, comparable within an allelic series).

On to CTTGTTAA, for which the binding signal in the experiment with HOXD13 [1] was 10.6 upbm affinity estimate (log intensity, higher = more binding, comparable within an allelic series); in the experiment with HOXD13 [2], 11.8 upbm affinity estimate (log intensity, higher = more binding, comparable within an allelic series); in the experiment with HOXD13 [3] it was 11.7 upbm affinity estimate (log intensity, higher = more binding, comparable within an allelic series).

On to CCTGAAGG, for which the binding signal in the experiment with HOXD13 [1] is 9.53 upbm affinity estimate (log intensity, higher = more binding, comparable within an allelic series); with HOXD13 [2], 9.53 upbm affinity estimate (log intensity, higher = more binding, comparable within an allelic series); with HOXD13 [3] it was 9.6 upbm affinity estimate (log intensity, higher = more binding, comparable within an allelic series).

Take CTGGCCCC: the binding signal with HOXD13 [1] is 9.44 upbm affinity estimate (log intensity, higher = more binding, comparable within an allelic series); with HOXD13 [2], 9.38 upbm affinity estimate (log intensity, higher = more binding, comparable within an allelic series); with HOXD13 [3], 9.45 upbm affinity estimate (log intensity, higher = more binding, comparable within an allelic series).

ATTACGAG: the binding signal was 10.5 upbm affinity estimate (log intensity, higher = more binding, comparable within an allelic series) with HOXD13 [1]; 11.7 upbm affinity estimate (log intensity, higher = more binding, comparable within an allelic series) in the experiment with HOXD13 [2]; 11.4 upbm affinity estimate (log intensity, higher = more binding, comparable within an allelic series) with HOXD13 [3].

TCGATCGA: the binding signal was 9.65 upbm affinity estimate (log intensity, higher = more binding, comparable within an allelic series) with HOXD13 [1]; 9.44 upbm affinity estimate (log intensity, higher = more binding, comparable within an allelic series) with HOXD13 [2]; 9.58 upbm affinity estimate (log intensity, higher = more binding, comparable within an allelic series) with HOXD13 [3].

GCAAGACC: the binding signal with HOXD13 [1] is 9.62 upbm affinity estimate (log intensity, higher = more binding, comparable within an allelic series); with HOXD13 [2], 9.57 upbm affinity estimate (log intensity, higher = more binding, comparable within an allelic series); with HOXD13 [3] it was 9.69 upbm affinity estimate (log intensity, higher = more binding, comparable within an allelic series).

In the case of CAGTGGGG, the binding signal with HOXD13 [1] was 9.47 upbm affinity estimate (log intensity, higher = more binding, comparable within an allelic series); in the experiment with HOXD13 [2], 9.55 upbm affinity estimate (log intensity, higher = more binding, comparable within an allelic series); with HOXD13 [3] it was 9.72 upbm affinity estimate (log intensity, higher = more binding, comparable within an allelic series).

On to CGCCCCCA, for which the binding signal is 9.33 upbm affinity estimate (log intensity, higher = more binding, comparable within an allelic series) in the experiment with HOXD13 [1]; 9.3 upbm affinity estimate (log intensity, higher = more binding, comparable within an allelic series) with HOXD13 [2]; 9.5 upbm affinity estimate (log intensity, higher = more binding, comparable within an allelic series) with HOXD13 [3].

GGCCGGCA: the binding signal with HOXD13 [1] was 9.49 upbm affinity estimate (log intensity, higher = more binding, comparable within an allelic series); with HOXD13 [2], 9.56 upbm affinity estimate (log intensity, higher = more binding, comparable within an allelic series); with HOXD13 [3], 9.65 upbm affinity estimate (log intensity, higher = more binding, comparable within an allelic series).
